Laboratory results reported in PubChem BioAssay (EPA / NIEHS).
Activity calls are given as the source filed them. How the source made its calls: active means hit-call score of the fitted dose curve at least 0.9, where 1 is the maximum; inactive means score below 0.9.

molecular target: Hepatocyte nuclear factor 6 (Homo sapiens) (UniProt Q9UBC0); assay: ATG_HNF6_CIS: Attagene CIS-FACTORIAL HepG2 Assay for human Hepatocyte Nuclear Factor 6 (HNF6) (AID 2282952); conditions: HepG2 Attagene cis-factorial HNF6 reporter transcription; actives raise or lower the signal
Method: ATG_CIS is a cell-based, multiplexed-readout assay that uses HepG2, a human liver cell line, with measurements taken at 24 hours after chemical dosing in a 24-well plate.ATG_HNF6_CIS is one of 52 assay component(s) measured or calculated from the ATG_CIS assay. It is designed to make measurements of mRNA induction, a form of inducible reporter, as detected with fluorescence intensity signals by Reverse transcription polymerase chain reaction (RT-PCR) and Capillary electrophoresis technology.Data from the assay component ATG_HNF6_CIS was analyzed into 1 assay endpoint. This assay endpoint, ATG_HNF6_CIS, was analyzed with bidirectional fitting relative to DMSO as the negative control and baseline of activity. Using a type of inducible reporter, measures of mRNA for gain or loss-of-signal activity can be used to understand the reporter gene at the transcription factor-level as they relate to the gene ONECUT1. Furthermore, this assay endpoint can be referred to as a primary readout, because this assay has produced multiple assay endpoints where this one serves a reporter gene function. To generalize the intended target to other relatable targets, this assay endpoint is annotated to the dna binding intended target family, where the subfamily is homeobox protein.
Human liver HepG2 cells are transiently transfected with multiple reporter transcription units (MRTUs) in 6-well plates using FuGene 6 reagent (Roche; 3 ml FuGene/1 mg DNA). The MRTU constructs are regulated by a cis-regulating element (promoter). […] A major difference between the CIS and TRANS system is that in CIS activities of endogenous TFs are measured, whereas the TRANS assay evaluates changes in activities of exogenous, chimeric NR-Gal4 proteins. […] At the end of 24 hour incubation, total RNA was isolated using TriZol reagent (Invitrogen). The isolated RNA is then reverse-transcribed using oligo(dT) primer and Mo-MLV reverse transcriptase (Invitrogen) with DNAse I (Ambion) treatment for 30 min. The one-tenth of the produced cDNA was amplified by PCR using Taq DNA polymerase (Invitrogen) and two reporter sequence-specific primers. The PCR products were fluorescently labeled by primer extension with 6-arboxyfluorescein (6-FAM) 5'-labeled reporter sequence-specific primer (2 min at 95 C, 20 s at 68 C and 10 min at 72 C) and these products were digested with 5U of HpaI (New England Biolabs) for 2h at 37 C. The fragments were purified using Qiaquick PCR columns (Qiagen), analyzed on an ABI 3130xL genetic analyzer (Applied Biosystems) with peak positions identified by using a set of X-rhodamine (ROX)-labeled MapMarker1000 molecular weight standards (BioVentures). The raw capillary electrophoresis data was processed using Attagraph software (Attagene).

Hepatocyte nuclear factor 6 (Homo sapiens), sequence (Q9UBC0 whole entry, looked up): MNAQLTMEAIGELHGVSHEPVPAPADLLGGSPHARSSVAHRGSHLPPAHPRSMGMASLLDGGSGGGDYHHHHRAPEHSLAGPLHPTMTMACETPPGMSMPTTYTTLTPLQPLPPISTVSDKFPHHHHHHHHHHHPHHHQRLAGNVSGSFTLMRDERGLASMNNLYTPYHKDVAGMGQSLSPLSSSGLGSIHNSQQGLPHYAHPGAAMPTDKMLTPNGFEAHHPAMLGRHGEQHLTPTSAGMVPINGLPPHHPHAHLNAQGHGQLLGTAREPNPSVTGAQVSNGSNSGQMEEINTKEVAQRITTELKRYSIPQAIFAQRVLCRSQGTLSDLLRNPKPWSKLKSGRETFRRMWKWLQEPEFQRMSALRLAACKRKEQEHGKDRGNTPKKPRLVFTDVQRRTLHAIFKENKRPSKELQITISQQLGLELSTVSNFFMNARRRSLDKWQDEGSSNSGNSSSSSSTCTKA

**Q.** With `COC(=O)c1sccc1S(N)(=O)=O` as the compound, how does the outcome read?
**A.** The outcome was “inactive”.

**Q.** With `NC(=O)C1CO1` (stereo not given) as the compound, how does the outcome read?
**A.** The outcome was “inactive”.

**Q.** With `CCCCCc1ccc(Cl)cc1` as the compound, how does the outcome read?
**A.** The outcome was “inactive”.

**Q.** `O=C1CCCN1CCO` was tested. Which outcome did it give?
**A.** Its outcome is “inactive”.

**Q.** For `CCCCCCC(O)CO` (stereo not given), which outcome is on record?
**A.** Its outcome is “inactive”.

**Q.** With `C=C[C@](C)(O)CC[C@@H]1[C@@]2(C)CCCC(C)(C)[C@@H]2CC[C@@]1(C)O` as the compound, how does the outcome read?
**A.** Its outcome is “inactive”.

**Q.** With `O=S(=O)(O)c1ccc2cc(O)c(S(=O)(=O)O)cc2c1` as the compound, how does the outcome read?
**A.** Its outcome is “inactive”.

**Q.** Which outcome does the source give for `CC1=CC[C@H](C(C)C)C=C1` here?
**A.** Its outcome is “inactive”.

**Q.** How did the outcome turn out when `O=C(Oc1ccccc1)c1ccc2ccccc2c1O` was run?
**A.** Its outcome is “inactive”.

**Q.** Which outcome does the source give for `C/C=C\C/C=C/CCCCCCCCOC(C)=O` here?
**A.** Its outcome is “inactive”.

**Q.** `Cc1c(C)c([N+](=O)[O-])c(C(C)(C)C)c([N+](=O)[O-])c1C` was tested. Which outcome did it give?
**A.** The outcome was “inactive”.

**Q.** With `CC(C)(C)c1ccc(N)cc1` as the compound, how does the outcome read?
**A.** The outcome was “inactive”.

**Q.** Which outcome does the source give for `O=C1CCCCCCCCCCC(=O)OCCO1` here?
**A.** Its outcome is “inactive”.

**Q.** How did the outcome turn out when `Cc1ccc(N)c([N+](=O)[O-])c1` was run?
**A.** The outcome was “inactive”.

**Q.** How did the outcome turn out when `S=C(NC1CCCCC1)NC1CCCCC1` was run?
**A.** The outcome was “inactive”.

**Q.** Which outcome does the source give for `ON(Cc1ccccc1)Cc1ccccc1` here?
**A.** The outcome was “inactive”.

**Q.** For `COc1ccc(NC(C)=O)cc1N`, which outcome is on record?
**A.** The outcome was “inactive”.

**Q.** Which outcome does the source give for `O=c1cc(-c2ccccc2)oc2ccccc12` here?
**A.** The outcome was “inactive”.

**Q.** `Nc1ccc(Oc2ccc(N)c(N)c2)cc1` was tested. Which outcome did it give?
**A.** The outcome was “inactive”.

**Q.** With `Cc1ccc(N/N=c2\c(=O)cc/c(=N/Nc3ccc(S(=O)(=O)O)cc3)c2=O)c(C)c1` as the compound, how does the outcome read?
**A.** The outcome was “inactive”.

**Q.** For `Cc1cccc(C(=O)O)c1`, which outcome is on record?
**A.** Its outcome is “inactive”.

**Q.** For `CC(=O)Nc1nnc(S(N)(=O)=O)s1`, which outcome is on record?
**A.** The outcome was “inactive”.

**Q.** `CCOC(=O)N1CCC(=C2c3ccc(Cl)cc3CCc3cccnc32)CC1` was tested. Which outcome did it give?
**A.** The outcome was “inactive”.

**Q.** For `O=Cc1ccc(CO)o1`, which outcome is on record?
**A.** The outcome was “inactive”.

**Q.** `Cc1ccc(C(C)(C)C)cc1` was tested. Which outcome did it give?
**A.** The outcome was “inactive”.

**Q.** Which outcome does the source give for `O=c1n(CCO)c(=O)n(CCO)c(=O)n1CCO` here?
**A.** The outcome was “inactive”.

**Q.** How did the outcome turn out when `CCCCCCOC(=O)C(C)CC` (stereo not given) was run?
**A.** Its outcome is “inactive”.

**Q.** Which outcome does the source give for `CCOC(=O)CC` here?
**A.** Its outcome is “inactive”.

**Q.** `CC1(C)[C@H]2CC[C@]1(C)C(=O)C2` was tested. Which outcome did it give?
**A.** The outcome was “inactive”.

**Q.** Which outcome does the source give for `c1c[nH]cn1` here?
**A.** The outcome was “inactive”.

**Q.** How did the outcome turn out when `CO[Si](OC)(OC)c1ccccc1` was run?
**A.** The outcome was “inactive”.

**Q.** With `CC1=Nc2ccc3ccccc3c2C1(C)C` as the compound, how does the outcome read?
**A.** The outcome was “inactive”.

**Q.** With `C=C[Si](C)(C)O[Si](C)(C)C=C` as the compound, how does the outcome read?
**A.** Its outcome is “inactive”.

**Q.** `c1ccc2c(c1)ccc1ncccc12` was tested. Which outcome did it give?
**A.** Its outcome is “inactive”.

**Q.** Which outcome does the source give for `CCCNC(=O)NS(=O)(=O)c1ccc(Cl)cc1` here?
**A.** The outcome was “inactive”.

**Q.** Which outcome does the source give for `O=C1C=CC(=O)O1` here?
**A.** Its outcome is “inactive”.

**Q.** How did the outcome turn out when `CC/C=C\CCOC(=O)CCCCC` was run?
**A.** The outcome was “inactive”.

**Q.** `[Cl][Nd]([Cl])[Cl]` was tested. Which outcome did it give?
**A.** The outcome was “inactive”.

**Q.** `CCCCCCCC(C)=O` was tested. Which outcome did it give?
**A.** The outcome was “inactive”.

**Q.** For `OCCN(CCO)c1ccccc1`, which outcome is on record?
**A.** Its outcome is “inactive”.
